Source: the supplement of paper PMC12645437, “Orthogonal IMiD-Degron Pairs Induce Selective Protein Degradation in Cells” (ACS Chemical Biology, 2025)
The full ranking holds about 8,300 sequences; the median of “log2 fold change of degron read counts, EGFP-low vs EGFP+ sorted cells (limma voom), compound-induced degradation” is about -1.1, and the highest 2% start at about 3.2. The entries come from a sample that favours the highest values as a whole.

B1: 46F_47W_49P_50Q_52G_53A_54T_55F_67L_, Q9UKT9 (peptide)
chain: FWCPQCGATFTQKGNLLRHIKL
B2: 46F_47M_49D_50Q_52G_53A_54A_55F_67L_, Q9UKT9 (peptide)
chain: FMCDQCGAAFTQKGNLLRHIKL
B3: 46L_47Y_49N_50Q_52G_53F_54L_55C_67L_, Q9UKT9 (peptide)
chain: LYCNQCGFLCTQKGNLLRHIKL
B4: 46F_47E_49E_50I_52G_53R_54S_55F_67L_, Q9UKT9 (peptide)
chain: FECEICGRSFTQKGNLLRHIKL
B5: 46F_47N_49E_50Q_52G_53A_54W_55F_67L_, Q9UKT9 (peptide)
chain: FNCEQCGAWFTQKGNLLRHIKL
B6: 46F_47L_49D_50I_52G_53A_54D_55F_67L_, Q9UKT9 (peptide)
chain: FLCDICGADFTQKGNLLRHIKL
B7: 46F_47H_49P_50I_52G_53R_54N_55F_67L_, Q9UKT9 (peptide)
chain: FHCPICGRNFTQKGNLLRHIKL
B8: 46F_47E_49E_50I_52G_53A_54D_55F_67L_, Q9UKT9 (peptide)
chain: FECEICGADFTQKGNLLRHIKL
B9: 46L_47V_49P_50I_52G_53F_54N_55C_67L_, Q9UKT9 (peptide)
chain: LVCPICGFNCTQKGNLLRHIKL
B10: 46L_47W_49P_50I_52G_53F_54P_55C_67L_, Q9UKT9 (peptide)
chain: LWCPICGFPCTQKGNLLRHIKL
B11: 46F_47Q_49P_50I_52G_53A_54P_55F_67L_, Q9UKT9 (peptide)
chain: FQCPICGAPFTQKGNLLRHIKL
B12: 46F_47I_49P_50I_52G_53A_54D_55F_67L_, Q9UKT9 (peptide)
chain: FICPICGADFTQKGNLLRHIKL
B13: 46F_47A_49P_50I_52G_53A_54D_55F_67L_, Q9UKT9 (peptide)
chain: FACPICGADFTQKGNLLRHIKL
B14: 46F_47A_49P_50I_52G_53A_54M_55F_67L_, Q9UKT9 (peptide)
chain: FACPICGAMFTQKGNLLRHIKL
B15: 46F_47M_49P_50I_52G_53A_54D_55F_67L_, Q9UKT9 (peptide)
chain: FMCPICGADFTQKGNLLRHIKL
B16: 46F_47Q_49P_50I_52G_53A_54F_55F_67L_, Q9UKT9 (peptide)
chain: FQCPICGAFFTQKGNLLRHIKL
B17: 46F_47M_49P_50I_52G_53A_54P_55F_67L_, Q9UKT9 (peptide)
chain: FMCPICGAPFTQKGNLLRHIKL
B18: 46F_47M_49P_50I_52G_53A_54M_55F_67L_, Q9UKT9 (peptide)
chain: FMCPICGAMFTQKGNLLRHIKL
B19: 46F_47A_49P_50I_52G_53A_54P_55F_67L_, Q9UKT9 (peptide)
chain: FACPICGAPFTQKGNLLRHIKL
B20: 46F_47I_49P_50I_52G_53H_54P_55F_67L_, Q9UKT9 (peptide)
chain: FICPICGHPFTQKGNLLRHIKL
B21: 46F_47I_49P_50I_52G_53A_54P_55F_67L_, Q9UKT9 (peptide)
chain: FICPICGAPFTQKGNLLRHIKL
B22: 46F_47Q_49P_50I_52G_53R_54P_55F_67L_, Q9UKT9 (peptide)
chain: FQCPICGRPFTQKGNLLRHIKL

Target: T1, CRBN, Q96SW2
T1 chain: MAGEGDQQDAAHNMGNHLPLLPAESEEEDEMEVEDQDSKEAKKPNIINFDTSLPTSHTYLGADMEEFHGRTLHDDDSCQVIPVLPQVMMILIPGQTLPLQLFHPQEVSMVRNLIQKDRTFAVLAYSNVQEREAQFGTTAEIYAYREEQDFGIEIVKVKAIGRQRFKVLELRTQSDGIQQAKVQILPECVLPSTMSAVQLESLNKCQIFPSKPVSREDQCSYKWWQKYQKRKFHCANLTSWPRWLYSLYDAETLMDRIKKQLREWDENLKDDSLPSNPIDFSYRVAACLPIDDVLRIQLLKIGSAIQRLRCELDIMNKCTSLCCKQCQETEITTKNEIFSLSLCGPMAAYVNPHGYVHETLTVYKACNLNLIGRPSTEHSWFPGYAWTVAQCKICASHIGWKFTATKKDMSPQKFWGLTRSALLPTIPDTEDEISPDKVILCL
Assay: log2 fold change of degron read counts, EGFP-low vs EGFP+ sorted cells (limma voom), compound-induced degradation; higher = more compound-induced degradation of the degron-EGFP fusion; degrons are variants of IKZF1/3 zinc finger 2; compound dose not given here
Conditions: Jurkat, 18 h

[1] = compound: compound 19 (5-tert-butyl-thalidomide)
[2] = compound: compound 22 (5-morpholino-thalidomide)
[3] = compound: compound 33 (diphenyl IMiD analogue)
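Also: pooled lentiviral library of zinc finger degron-EGFP fusions in mCherry-positive Jurkat cells, FACS-sorted after compound exposure, with degron abundance counted by next-generation sequencing.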

Sequence | log2 fold change of degron read counts [1] | log2 fold change of degron read counts [2] | log2 fold change of degron read counts [3] | log2 fold change of degron read counts (compound: thalidomide)
B1 | -0.373 | 1.49 | 0.797 | -1.24
B2 | -1.96 | -2.12 | 0.439 | -2.32
B3 | -1.29 | -1.42 | -1.67 | -1.29
B4 | -2.51 | -3.16 | -1.24 | -1.32
B5 | -2.53 | -2.58 | -2.99 | -2.13
B6 | -2.36 | -3.49 | -2.12 | -2.22
B7 | -0.818 | -0.983 | -0.208 | -0.527
B8 | -1.96 | -2.74 | 0.273 | 0.225
B9 | -0.376 | 1.56 | 1.51 | 2.74
B10 | 1.54 | 1.47 | 1.88 | 1.22
B11 | 3.38 | 3.6 | 2.53 | 3.65
B12 | -0.647 | 0.966 | 1.15 | 1.89
B13 | 2.75 | 0.745 | 0.673 | 0.2
B14 | 2.8 | 1.12 | 0.702 | 0.265
B15 | -1.3 | -0.0353 | 2.99 | 1.23
B16 | -1.33 | -0.0266 | 2.3 | 2.67
B17 | 3.36 | 3.49 | 3.09 | 2.98
B18 | -0.414 | -0.22 | 1.72 | 0.511
B19 | 3.7 | 3.03 | 1.56 | 2.64
B20 | -1.76 | -0.823 | -0.563 | 0.027
B21 | 1.94 | 3.65 | 2.52 | 3.16
B22 | 0.103 | 1.27 | 0.384 | 2.92
